Source: PubChem BioAssay AID1159580 (chemical genetic matrix, 2015)
Values joined by “and” are separate entries in the source; they are usually repeats but may differ in a detail not shown here. Equal entries are not always repeated. Out of some 5,500 compounds screened, about 2,000 (36%) were called active. Not shown: some 18% with an inconclusive outcome. Cut-off read from the data, not from the text of the source: active = normalized growth mostly below about 0.91 (no sharp cut-off); inconclusive = no clear call, values can overlap the other calls; inactive = mostly above about 0.92. The list shows a part of the results.

Test: chemical genetic growth profiling, strain panel (AID 1159580);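 note: tested at 20 µM; growth read once vehicle control cultures reached saturation at 30 °C; 1 = growth at the plate median or of vehicle wells; lower values mean less growth of the strain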
Conditions: growth OD

Measured: normalized growth

CN(C)C(=O)Oc1cccc([N+](C)(C)C)c1
inactive: S. cerevisiae deletion strains, locus YJR075W, strain HOC1, stronger effect = lower value 1.02 | S. cerevisiae deletion strains, locus YKL009W, strain mrt4, stronger effect = lower value 0.969 | S. cerevisiae deletion strains, locus YKL068W, stronger effect = lower value 0.988 | S. cerevisiae deletion strains, locus YKL085W, strain MDH1 (second series), stronger effect = lower value 0.985 | S. cerevisiae deletion strains, locus YKL085W, strain MDH1, stronger effect = lower value 0.985 | S. cerevisiae deletion strains, locus YKL160W, strain elf1, stronger effect = lower value 0.996 | S. cerevisiae deletion strains, locus YKL190W, strain CNB1, stronger effect = lower value 1 | S. cerevisiae deletion strains, locus YKR001C, strain vps1, stronger effect = lower value 0.983 | S. cerevisiae deletion strains, locus YKR026C, strain gcn3, stronger effect = lower value 0.984 | S. cerevisiae deletion strains, locus YKR091W, strain srl3, stronger effect = lower value 0.995 | S. cerevisiae deletion strains, locus YLL001W, strain dnm1, stronger effect = lower value 0.988 | S. cerevisiae deletion strains, locus YLL026W, stronger effect = lower value 1 | S. cerevisiae deletion strains, locus YLL041C, strain sdh2, stronger effect = lower value 1.01 | S. cerevisiae deletion strains, locus YLR027C, strain aat2, stronger effect = lower value 0.984 | S. cerevisiae deletion strains, locus YLR039C, strain RIC1, stronger effect = lower value 0.985 | S. cerevisiae deletion strains, locus YLR058C, strain SHM2, stronger effect = lower value 0.996 | S. cerevisiae deletion strains, locus YLR102C, strain apc9, stronger effect = lower value 0.995 | S. cerevisiae deletion strains, locus YLR113W, strain HOG1, stronger effect = lower value 0.989 | S. cerevisiae deletion strains, locus YLR221C, strain rsa3, stronger effect = lower value 0.99 | S. cerevisiae deletion strains, locus YLR258W, strain gsy2, stronger effect = lower value 1 | S. cerevisiae deletion strains, locus YLR262C, strain YPT6 (second series), stronger effect = lower value 1 | S. cerevisiae deletion strains, locus YLR262C, strain YPT6, stronger effect = lower value 1.02 | S. cerevisiae deletion strains, locus YLR268W, strain sec22, stronger effect = lower value 0.956 | S. cerevisiae deletion strains, locus YLR320W, strain mms22, stronger effect = lower value 0.996 | S. cerevisiae deletion strains, locus YLR330W, strain CHS5, stronger effect = lower value 0.982 | S. cerevisiae deletion strains, locus YLR342W, strain FKS1 (second series), stronger effect = lower value 0.998 | S. cerevisiae deletion strains, locus YLR342W, strain FKS1, stronger effect = lower value 1.01 | S. cerevisiae deletion strains, locus YLR357W, strain rsc2, stronger effect = lower value 0.964 | S. cerevisiae deletion strains, locus YLR370C, strain arc18, stronger effect = lower value 1 | S. cerevisiae deletion strains, locus YLR371W, strain rom2, stronger effect = lower value 0.983 | S. cerevisiae deletion strains, locus YLR384C, strain iki3, stronger effect = lower value 1 | S. cerevisiae deletion strains, locus YLR418C, strain cdc73, stronger effect = lower value 0.972 | S. cerevisiae deletion strains, locus YML016C, strain PPZ1, stronger effect = lower value 0.987 | S. cerevisiae deletion strains, locus YML032C, strain rad52, stronger effect = lower value 0.982 | S. cerevisiae deletion strains, locus YML120C, strain ndi1, stronger effect = lower value 0.999 | S. cerevisiae deletion strains, locus YML124C, strain tub3, stronger effect = lower value 0.984 | S. cerevisiae deletion strains, locus YMR058W, strain fet3, stronger effect = lower value 1.01 | S. cerevisiae deletion strains, locus YMR078C, strain ctf18, stronger effect = lower value 0.984 | S. cerevisiae deletion strains, locus YMR125W, strain sto1, stronger effect = lower value 0.976 | S. cerevisiae deletion strains, locus YMR129W, stronger effect = lower value 0.997 | S. cerevisiae deletion strains, locus YMR205C, strain PFK2, stronger effect = lower value 0.994 | S. cerevisiae deletion strains, locus YMR223W, strain ubp8, stronger effect = lower value 0.995 | S. cerevisiae deletion strains, locus YMR231W, strain pep5, stronger effect = lower value 0.999 | S. cerevisiae deletion strains, locus YMR263W, strain SAP30, stronger effect = lower value 0.996 and 1.01 | S. cerevisiae deletion strains, locus YMR307W, strain GAS1, stronger effect = lower value 0.984 and 1.02 | S. cerevisiae deletion strains, locus YNL067W, strain RPL9B, stronger effect = lower value 1.01 | S. cerevisiae deletion strains, locus YNL071W, strain lat1, stronger effect = lower value 1.01 | S. cerevisiae deletion strains, locus YNL153C, strain GIM3, stronger effect = lower value 1.01 | S. cerevisiae deletion strains, locus YNL175C, strain NOP13, stronger effect = lower value 1.01 | S. cerevisiae deletion strains, locus YNL183C, strain NPR1, stronger effect = lower value 0.953 | S. cerevisiae deletion strains, locus YNL197C, strain WHI3, stronger effect = lower value 1.02 | S. cerevisiae deletion strains, locus YNL209W, strain ssb2, stronger effect = lower value 0.994 | S. cerevisiae deletion strains, locus YNL224C, strain SQS1, stronger effect = lower value 1 | S. cerevisiae deletion strains, locus YNL233W, strain BNI4, stronger effect = lower value 0.988 | S. cerevisiae deletion strains, locus YNL248C, strain rpa49, stronger effect = lower value 0.99 | S. cerevisiae deletion strains, locus YNL250W, strain rad50, stronger effect = lower value 0.978 | S. cerevisiae deletion strains, locus YNL271C, strain bni1, stronger effect = lower value 0.983 | S. cerevisiae deletion strains, locus YNL298W, strain CLA4, stronger effect = lower value 0.979 | S. cerevisiae deletion strains, locus YNL307C, strain MCK1, stronger effect = lower value 0.982 | S. cerevisiae deletion strains, locus YNL322C, strain KRE1 (second series), stronger effect = lower value 0.989 | S. cerevisiae deletion strains, locus YNR049C, strain mso1, stronger effect = lower value 0.98 | S. cerevisiae deletion strains, locus YNR052C, strain pop2, stronger effect = lower value 0.982 | S. cerevisiae deletion strains, locus YOL006C, strain TOP1, stronger effect = lower value 1.03 | S. cerevisiae deletion strains, locus YOL012C, strain htz1 1.09 | S. cerevisiae deletion strains, locus YOL147C, strain pex11, stronger effect = lower value 0.985 | S. cerevisiae deletion strains, locus YOR001W, strain rrp6, stronger effect = lower value 0.989 | S. cerevisiae deletion strains, locus YOR061W, strain CKA2, stronger effect = lower value 0.987 | S. cerevisiae deletion strains, locus YOR069W, strain VPS5, stronger effect = lower value 0.986 | S. cerevisiae deletion strains, locus YOR070C, strain gyp1, stronger effect = lower value 1 | S. cerevisiae deletion strains, locus YOR080W, strain dia2, stronger effect = lower value 0.996 | S. cerevisiae deletion strains, locus YOR083W, strain WHI5 (second series), stronger effect = lower value 1.01 | S. cerevisiae deletion strains, locus YOR083W, strain WHI5, stronger effect = lower value 0.998 | S. cerevisiae deletion strains, locus YOR106W, strain vam3, stronger effect = lower value 0.998 | S. cerevisiae deletion strains, locus YOR136W, strain idh2, stronger effect = lower value 0.992 | S. cerevisiae deletion strains, locus YOR144C, strain elg1, stronger effect = lower value 0.994 | S. cerevisiae deletion strains, locus YOR184W, strain ser1, stronger effect = lower value 0.99 | S. cerevisiae deletion strains, locus YOR231W, strain MKK1, stronger effect = lower value 1.02 | S. cerevisiae deletion strains, locus YOR265W, strain rbl2, stronger effect = lower value 0.996 | S. cerevisiae deletion strains, locus YOR270C, strain vph1, stronger effect = lower value 1.03 | S. cerevisiae deletion strains, locus YOR290C, strain snf2, stronger effect = lower value 1.01 | S. cerevisiae deletion strains, locus YOR316C, strain cot1, stronger effect = lower value 0.994 | S. cerevisiae deletion strains, locus YPL051W, strain arl3, stronger effect = lower value 1 | S. cerevisiae deletion strains, locus YPL055C, strain LGE1, stronger effect = lower value 1.02 | S. cerevisiae deletion strains, locus YPL078C, strain atp4, stronger effect = lower value 0.994 | S. cerevisiae deletion strains, locus YPL106C, strain sse1, stronger effect = lower value 0.973 | S. cerevisiae deletion strains, locus YPL240C, strain hsp82, stronger effect = lower value 1 | S. cerevisiae deletion strains, locus YPL241C, strain CIN2, stronger effect = lower value 1 | S. cerevisiae deletion strains, locus YPL256C, strain CLN2, stronger effect = lower value 0.986 | S. cerevisiae deletion strains, locus YPR119W, strain clb2, stronger effect = lower value 0.995 | S. cerevisiae deletion strains, locus YPR141C, strain kar3, stronger effect = lower value 0.978 | S. cerevisiae deletion strains, locus YPR163C, strain tif3, stronger effect = lower value 0.984 | S. cerevisiae deletion strains, locus YPR167C, strain met16, stronger effect = lower value 0.984 | S. cerevisiae deletion strains, strain wtn01, stronger effect = lower value 0.964 | S. cerevisiae strains, strain wild type, stronger effect = lower value 1.01
